The list is not random: actives were taken first. Their share in the collection is about 11%.
G9a inh = G9a (human) methyltransferase inhibition; G9a H3K9 monomethylation, AlphaScreen, 2 h; hit rate 8.8% among 350,000; Potency, µM (series often up to 102 µM), for the others: at the highest dose activity, negative = inhibition, actives largely listed as inhibitors; Q96KQ7; also: % is scaled to controls: 0 for no effect and ±100 for the full control effect; nearly all actives have a fitted effect of over 75% in size
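G9a (20 nM) preincubated 15 min RT with compounds, then 500 nM biotinylated H3K9 peptide and 20 uM SAM added; 2 h RT reaction. Monomethyl-H3K9 product detected by AlphaScreen with anti-H3K9me1 antibody, streptavidin donor and anti-rabbit IgG acceptor beads.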
VDR inhibitor = vitamin D3 receptor (human) inhibition; Potency, µM, inactives show max response, negative = inhibition, hits mostly inhibitors; P11473; hit rate 0.93% among 400,000; VDR-SRC2-3 peptide fluorescence polarization, 2 h; also: % is scaled to controls: 0 for no effect and ±100 for the full control effect
Target sequence (P11473 whole entry, looked up): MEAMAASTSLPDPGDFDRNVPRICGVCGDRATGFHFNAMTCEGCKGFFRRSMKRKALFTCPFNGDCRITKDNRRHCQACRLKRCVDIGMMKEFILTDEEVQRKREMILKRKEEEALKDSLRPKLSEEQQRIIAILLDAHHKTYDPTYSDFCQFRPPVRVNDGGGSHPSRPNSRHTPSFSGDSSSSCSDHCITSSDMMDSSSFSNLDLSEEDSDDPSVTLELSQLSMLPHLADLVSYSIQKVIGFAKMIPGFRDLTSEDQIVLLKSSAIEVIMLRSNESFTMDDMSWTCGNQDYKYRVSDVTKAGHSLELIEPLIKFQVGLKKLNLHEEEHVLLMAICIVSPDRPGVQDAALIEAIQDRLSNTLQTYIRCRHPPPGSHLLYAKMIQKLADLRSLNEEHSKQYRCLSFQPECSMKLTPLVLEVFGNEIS
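Compounds are added to VDR with labelled SRC2-3 coactivator peptide and held 2 h at room temperature. Inhibition of the VDR–peptide interaction is then read as a change in fluorescence polarization.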
JMJD2A Tudor inh = blocks the human JMJD2A Tudor domain; O75164; AlphaScreen JMJD2A-Tudor / H3K4me3 peptide binding; Potency, µM (highest dose often 114 µM), for the others: at the highest dose activity change, negative = inhibition, most hits filed as inhibitors; hit rate 4.4% among 390,000; AID 504339; also: % is scaled to controls: 0 for no effect and ±100 for the full control effect; nearly all actives have a fitted effect of over 50% in size
HP1b chromo inh = inhibitors of HP1-beta chromodomain binding to methylated histone tails; P83916; AlphaScreen HP1-beta / biotin-H3K9me3 peptide binding; Potency, µM (titrated, usually from 114 µM), inactives show top-dose activity change, negative = inhibition, hits mostly inhibitors; hit rate 0.56% among 390,000; also: nearly all actives have a fitted effect of over 70% in size
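HP1-beta protein (50 nM final) preincubated 30 min at room temperature with biotinylated H3(1-18)K9me3 peptide (50 nM) in PBS pH 7.4, 0.01% Tween-20, then compound added for 30 min. AlphaScreen streptavidin donor/nickel chelate acceptor beads (10 ug/mL final), 30 min dark, luminescence read.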
PLK1 PBD inh = PLK1 (human) polo-box domain binding inhibition. P53350. Plk1 PBD binding of FITC phosphopeptide, fluorescence polarization. Potency, µM, without a hit: max response, negative = inhibition, usual class: inhibitors. hit rate 2.8% among 360,000. AID 720504; also: series mostly up to about 57 µM; % is scaled to controls: 0 for no effect and ±100 for the full control effect; nearly all actives have a fitted effect of over 65% in size
BAZ2B inh = BAZ2B (human) inhibition. AlphaScreen BAZ2B-H3K14Ac peptide displacement. Q9UIF8. hit rate 4.4% among 360,000. Potency, µM (highest dose often 114 µM), for the others: at the highest dose activity change, negative = inhibition, actives largely listed as inhibitors; also: % is scaled to controls: 0 for no effect and ±100 for the full control effect; nearly all actives have a fitted effect of over 60% in size
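Complex of BAZ2B and biotin-H3K14Ac (50 nM apiece) forms over 30 min at RT, then faces library compounds up to 110 uM for another 30 min; AlphaScreen beads added, 20 min dark incubation, luminescence read.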
Active calls of the source: *; ? = inconclusive; . = no result shown; ! = not confirmed by another sample; [ ] = dose if it differs, or a comment. Calls follow the shape of the dose curve; as a rule, active = well fitted curve in the direction sought with a large enough effect; inconclusive = small, poorly fitted or top-dose-only effect, or another doubt; inactive = no such curve, though single readings can be large; an effect the other way counts as inactive or inconclusive. Potency is read from the fitted curve at half-maximal effect.

SMILES	G9a inh	VDR inhibitor	JMJD2A Tudor inh	HP1b chromo inh	PLK1 PBD inh	BAZ2B inh
COc1cc2nc(N(CCCN(C)C)C(=O)c3ccc(S(=O)(=O)N(C)C4CCCCC4)cc3)sc2cc1OC	44.7µM*	2.9%	-35.2%	-15.0%	-1.8%	-29.1%
COc1ccc(N2CCN(C(=O)c3cccn4c(=O)c5ccc(Cl)cc5nc34)CC2)cc1	12.6%[59 µM]	-4.2%	-17.3%	63.5%	.	0.2%
O=C(Nc1nc2c(s1)CN(Cc1ccccc1)CC2)C1CCCC1	44.7µM*	-9.1%	-13.9%	14.6%	4.1%	?
Cc1cc(C(=S)N2CCOCC2)c(C)n1-c1ccc(F)cc1	.	-11.7%	-16.5%	32.6%	?	44.7µM*
COc1ccccc1NS(=O)(=O)c1cccc(C(=O)NCC(c2ccco2)N(C)C)c1 (stereo unspecified)	-6.0%	12.4%	-30.3%	8.9%	-7.9%	-33.5%
Cc1ccccc1C(OCC(O)CN1CCC(C(N)=O)CC1)c1ccccc1 (stereo unspecified)	-7.0%	-7.2%	-11.1%	-1.2%	-4.5%	-10.7%
CCOC(=O)c1ccc(NC(=O)Nc2nncs2)cc1	.	.	.	.	8.0%	.
COc1ccc(/C=C2\SC(=S)N(CCC(=O)N(CCO)c3ccccc3)C2=O)cc1OC	1.5%[2.33 µM]	2.7%	-21.0%	5.8%	-15.7%	-11.7%
O=C(O)c1cccc(Nc2ncnc3sccc23)c1	39.8µM*	6.9%	-5.5%	32.6%	-14.9%	-14.2%
O=C(Nc1ccc(Br)cc1Cl)c1cnccn1	-10.2%[59 µM]	0.8%	50.1µM*	11.2%	?	-6.9%
Cn1c(=O)c(CCc2ccccc2)nc2cnc(Oc3ccccc3)nc21	11.5%[12.7 µM]	2.7%	.	.	.	.
O=C(CN(C(=O)c1csnn1)c1cccc(Cl)c1)NCCc1ccccc1	28.4%	-16.2%	-9.1%	8.1%	-5.9%	5.7%
COc1ccc(C(=O)NC(=S)NCc2ccco2)cc1	.	-14.5%	?	-29.8%	-24.8%	?
CCOc1cccc2cc(-c3nc4sc5c(c4c(=O)[nH]3)CCC(C)C5)c(=O)oc12 (stereo unspecified)	-8.5%[59 µM]	9.3%	-8.6%	39.1%	.	-13.1%
COc1ccc(Cl)cc1NC(=O)C/C(C)=N/NC(=O)Cc1ccccc1	-29.4%	-14.3%	-1.8%	36.4%	4.8%	-23.4%
O=c1oc2cc([N+](=O)[O-])ccc2nc1/C=C(O)/C=C/c1ccccc1	35.5µM*	.	.	.	.	50.1µM*
COc1cc(O)c(C(CCN2CCCC2)c2ccc3c(c2)OCO3)c(OC)c1 (stereo unspecified)	-1.1%[12.7 µM]	-19.0%	?	-9.1%	-0.1%	?
O=C(COc1ccc2ccccc2c1)NN1C(=O)c2ccccc2C1=O	-1.5%[59 µM]	-6.5%	89.1µM*	9.6%	26.7µM*	9.4%
Cc1cc(Cl)ccc1OCCn1cncn1	2.8%	-7.8%	-2.1%	40.1%	4.4%	-0.9%
Cc1noc(C)c1CSCC(=O)Nc1cccc(C(F)(F)F)c1	.	-4.5%	-7.6%	39.2%	1.1%	.
O=C(O)c1ccc(COc2ccccc2/C=C2\NC(=O)N(Cc3ccccc3)C2=O)cc1	?	-16.1%	25.1µM*	?	18.9µM*	-28.3%
Cc1cnc(NC(=O)COc2ccccc2)s1	2.5%[59 µM]	-0.8%	89.1µM*	-9.3%	29.9µM*	-3.0%
CCOc1ccc(OCC(=O)OCn2c(SC)nnc(C)c2=O)cc1	?	2.7%	8.2%[57.1 µM]	40.1%	-6.7%	4.8%
CSc1cccc(CNC(=O)CC2C(=O)NCCN2CC(C)(C)C)c1 (stereo unspecified)	39.8µM*	18.8%	-15.3%	29.4%	-26.9%	-18.3%
Cc1cc(C)c(Cn2c(C(O)c3ccccc3)nc3ccccc32)c(C)c1 (stereo unspecified)	2.2%[59 µM]	15.7%	?	54.5%	.	-4.2%
S=c1[nH]nc(-c2cc(-c3ccccc3)n[nH]2)n1/N=C/c1ccc(Br)s1	28.2µM*	1.9%	?	?	?	56.2µM*

Screening results as filed in PubChem.
